Test results: article PMC7862700, “An all-to-all approach to the identification of sequence-specific readers for epigenetic DNA modifications on cytosine”

Experiments:
Experiment in all cases: DAPPL (digital affinity profiling via proximity ligation, sequencing); 10 mM Tris-HCl pH 7.5, 50 mM NaCl, 1 mM DTT, 4% glycerol, room temperature, 30 min; GST-TFs on glutathione beads, 16-mer random dsDNA library, 0.1% formaldehyde crosslink after washing; high values mean tight binding
FLI1 = biological target: T1, FLI1 (Homo sapiens, UniProt Q01543 1-452); settings: protein: recombinant; tags: N-terminal GST; dsDNA, one strand shown
T1 sequence: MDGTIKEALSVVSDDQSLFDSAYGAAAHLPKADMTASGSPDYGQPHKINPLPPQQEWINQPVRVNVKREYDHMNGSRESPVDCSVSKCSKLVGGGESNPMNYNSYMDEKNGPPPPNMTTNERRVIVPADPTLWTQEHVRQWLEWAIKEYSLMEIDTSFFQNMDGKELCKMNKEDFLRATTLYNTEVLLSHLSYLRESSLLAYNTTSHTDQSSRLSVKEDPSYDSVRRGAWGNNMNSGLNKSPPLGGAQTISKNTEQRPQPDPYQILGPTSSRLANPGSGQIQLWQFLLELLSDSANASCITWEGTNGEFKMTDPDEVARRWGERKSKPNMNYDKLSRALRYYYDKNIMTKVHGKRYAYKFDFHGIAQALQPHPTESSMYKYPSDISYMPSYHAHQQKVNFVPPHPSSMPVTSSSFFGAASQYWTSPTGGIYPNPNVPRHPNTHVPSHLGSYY
Method in brief: (§1)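 In yeast, human transcription factors were expressed with a GST fusion, then pulled down on glutathione beads and given DNA barcodes. Pooled with a tag-only sample, they were exposed to 200 nmole of a 16-mer random double-stranded DNA library (Tris/NaCl/DTT/glycerol buffer, room temperature, 30 min), washed, crosslinked with 0.1% formaldehyde, proximity-ligated using BsaI/T4 ligase for 1 h at 37 °C, PCR-amplified and read on an Illumina NextSeq500. Each hexamer's frequency of reads for a factor, divided by the matching frequency for the tag-only sample, gives the binding signal.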

ELK1 = biological target: T2, ELK1 (Homo sapiens, UniProt P19419 1-428); settings: protein: recombinant; tags: N-terminal GST; dsDNA, one strand shown
T2 sequence: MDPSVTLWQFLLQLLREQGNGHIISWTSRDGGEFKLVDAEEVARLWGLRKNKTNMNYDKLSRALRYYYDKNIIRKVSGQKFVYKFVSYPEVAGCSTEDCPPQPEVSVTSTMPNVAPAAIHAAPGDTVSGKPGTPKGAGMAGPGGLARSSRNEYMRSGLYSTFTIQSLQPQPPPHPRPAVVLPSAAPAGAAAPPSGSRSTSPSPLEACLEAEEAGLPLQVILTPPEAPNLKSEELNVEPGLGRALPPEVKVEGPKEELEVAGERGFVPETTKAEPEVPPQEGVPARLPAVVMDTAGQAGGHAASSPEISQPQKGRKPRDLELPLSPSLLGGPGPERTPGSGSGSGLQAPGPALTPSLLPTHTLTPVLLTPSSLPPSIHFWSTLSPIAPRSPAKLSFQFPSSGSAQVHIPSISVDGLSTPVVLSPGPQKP
Method in brief: as §1

GABPA = biological target: T3, GABPA (Homo sapiens, UniProt Q06546 1-454); settings: protein: recombinant; tags: N-terminal GST; dsDNA, one strand shown
T3 sequence: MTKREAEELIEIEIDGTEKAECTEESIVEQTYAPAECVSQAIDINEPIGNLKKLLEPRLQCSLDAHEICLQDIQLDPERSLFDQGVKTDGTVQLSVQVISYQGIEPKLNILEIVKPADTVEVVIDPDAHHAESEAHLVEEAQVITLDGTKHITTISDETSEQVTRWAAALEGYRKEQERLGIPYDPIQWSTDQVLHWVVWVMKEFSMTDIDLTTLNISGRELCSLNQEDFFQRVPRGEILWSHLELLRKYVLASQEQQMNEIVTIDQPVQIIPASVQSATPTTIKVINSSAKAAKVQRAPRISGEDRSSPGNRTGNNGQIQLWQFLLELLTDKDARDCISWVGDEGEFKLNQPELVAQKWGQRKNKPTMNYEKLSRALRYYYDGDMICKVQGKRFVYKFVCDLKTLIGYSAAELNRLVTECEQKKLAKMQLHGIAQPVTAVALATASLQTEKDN
Method in brief: as §1

ERG = biological target: T4, ERG (Homo sapiens, UniProt P11308 1-479); settings: protein: recombinant; tags: N-terminal GST; dsDNA, one strand shown
T4 sequence: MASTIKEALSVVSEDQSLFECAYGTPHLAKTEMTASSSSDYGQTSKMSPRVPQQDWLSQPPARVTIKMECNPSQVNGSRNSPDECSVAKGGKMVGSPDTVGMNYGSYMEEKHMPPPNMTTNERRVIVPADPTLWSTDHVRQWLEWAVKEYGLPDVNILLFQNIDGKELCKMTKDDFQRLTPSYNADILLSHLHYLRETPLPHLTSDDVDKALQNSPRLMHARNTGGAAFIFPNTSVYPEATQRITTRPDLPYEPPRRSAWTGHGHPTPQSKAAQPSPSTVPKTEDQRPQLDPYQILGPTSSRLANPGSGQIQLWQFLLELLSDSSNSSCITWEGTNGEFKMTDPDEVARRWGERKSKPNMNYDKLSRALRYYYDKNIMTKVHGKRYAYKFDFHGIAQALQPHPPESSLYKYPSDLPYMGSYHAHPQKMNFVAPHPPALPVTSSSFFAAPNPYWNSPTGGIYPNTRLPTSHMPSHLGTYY
Method in brief: as §1

ELF1 = ELF1 (Homo sapiens, UniProt P32519 1-619); settings: protein: recombinant; tags: N-terminal GST; dsDNA, one strand shown
Sequence of ELF1 (P32519 whole entry): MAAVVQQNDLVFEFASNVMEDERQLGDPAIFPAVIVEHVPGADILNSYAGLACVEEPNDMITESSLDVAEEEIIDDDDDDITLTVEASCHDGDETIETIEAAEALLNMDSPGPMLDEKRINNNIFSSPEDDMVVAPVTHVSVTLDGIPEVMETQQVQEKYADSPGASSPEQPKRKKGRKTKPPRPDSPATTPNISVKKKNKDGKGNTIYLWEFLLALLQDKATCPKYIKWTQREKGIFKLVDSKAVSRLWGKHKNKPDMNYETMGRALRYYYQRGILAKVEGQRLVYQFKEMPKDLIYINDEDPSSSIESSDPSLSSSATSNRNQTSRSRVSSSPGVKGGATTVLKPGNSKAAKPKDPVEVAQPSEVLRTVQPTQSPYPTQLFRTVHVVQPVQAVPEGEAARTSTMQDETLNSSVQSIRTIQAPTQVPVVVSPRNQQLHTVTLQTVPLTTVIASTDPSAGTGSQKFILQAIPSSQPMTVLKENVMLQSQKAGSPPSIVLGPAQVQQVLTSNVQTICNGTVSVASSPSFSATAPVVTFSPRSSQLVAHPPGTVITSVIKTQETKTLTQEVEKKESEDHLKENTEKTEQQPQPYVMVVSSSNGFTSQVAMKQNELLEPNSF
Method in brief: as §1

EHF = biological target: T5, EHF (Homo sapiens, UniProt Q9NZC4 1-300); settings: protein: recombinant; tags: N-terminal GST; dsDNA, one strand shown
T5 sequence: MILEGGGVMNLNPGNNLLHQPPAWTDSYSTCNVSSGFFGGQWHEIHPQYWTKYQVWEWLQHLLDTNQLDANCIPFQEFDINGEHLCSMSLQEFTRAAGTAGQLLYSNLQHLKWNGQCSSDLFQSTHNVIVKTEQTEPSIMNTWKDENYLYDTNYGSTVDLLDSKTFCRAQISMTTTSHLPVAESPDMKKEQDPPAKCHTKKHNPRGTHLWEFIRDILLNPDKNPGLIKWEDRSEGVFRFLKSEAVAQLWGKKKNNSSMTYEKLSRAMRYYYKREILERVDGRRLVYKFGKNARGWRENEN
Method in brief: as §1

SPI1 = SPI1 (Homo sapiens, UniProt P17947 1-270); settings: protein: recombinant; tags: N-terminal GST; dsDNA, one strand shown
Method in brief: as §1

SPIB = SPIB (Homo sapiens, UniProt Q01892 1-262); settings: protein: recombinant; tags: N-terminal GST; dsDNA, one strand shown
Sequence of SPIB (Q01892 whole entry): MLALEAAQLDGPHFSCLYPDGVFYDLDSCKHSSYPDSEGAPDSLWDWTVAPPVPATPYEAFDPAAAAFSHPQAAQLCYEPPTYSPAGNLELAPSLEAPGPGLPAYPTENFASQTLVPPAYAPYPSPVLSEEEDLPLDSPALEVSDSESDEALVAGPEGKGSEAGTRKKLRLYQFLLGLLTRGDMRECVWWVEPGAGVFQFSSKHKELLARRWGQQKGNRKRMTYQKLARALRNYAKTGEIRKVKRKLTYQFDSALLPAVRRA
Method in brief: as §1

ELK3 = biological target: T6, ELK3 (Homo sapiens, UniProt P41970 1-407); settings: protein: recombinant; tags: N-terminal GST; dsDNA, one strand shown
T6 sequence: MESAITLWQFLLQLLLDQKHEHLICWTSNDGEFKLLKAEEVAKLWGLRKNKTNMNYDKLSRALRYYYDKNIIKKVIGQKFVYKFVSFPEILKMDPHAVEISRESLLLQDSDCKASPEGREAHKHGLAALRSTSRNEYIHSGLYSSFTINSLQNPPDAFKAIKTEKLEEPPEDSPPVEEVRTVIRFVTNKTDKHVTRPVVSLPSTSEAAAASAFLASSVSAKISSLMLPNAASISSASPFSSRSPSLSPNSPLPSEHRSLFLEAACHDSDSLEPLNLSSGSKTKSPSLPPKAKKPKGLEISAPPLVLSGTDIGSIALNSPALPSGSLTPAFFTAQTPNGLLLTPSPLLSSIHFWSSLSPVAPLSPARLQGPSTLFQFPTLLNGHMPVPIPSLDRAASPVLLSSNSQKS
Method in brief: as §1

FEV = biological target: T7, FEV (Homo sapiens, UniProt Q99581 1-238); settings: protein: recombinant; tags: N-terminal GST; dsDNA, one strand shown
T7 sequence: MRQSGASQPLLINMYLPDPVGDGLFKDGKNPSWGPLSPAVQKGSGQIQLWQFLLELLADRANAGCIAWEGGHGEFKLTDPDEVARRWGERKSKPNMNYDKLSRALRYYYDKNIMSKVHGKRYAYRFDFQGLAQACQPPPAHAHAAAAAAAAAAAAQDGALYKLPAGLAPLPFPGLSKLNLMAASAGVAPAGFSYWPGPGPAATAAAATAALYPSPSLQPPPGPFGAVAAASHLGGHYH
Method in brief: as §1

ETV5 = ETV5 (Homo sapiens, UniProt P41161 1-510); settings: protein: recombinant; tags: N-terminal GST; dsDNA, one strand shown
Sequence of ETV5 (P41161 whole entry): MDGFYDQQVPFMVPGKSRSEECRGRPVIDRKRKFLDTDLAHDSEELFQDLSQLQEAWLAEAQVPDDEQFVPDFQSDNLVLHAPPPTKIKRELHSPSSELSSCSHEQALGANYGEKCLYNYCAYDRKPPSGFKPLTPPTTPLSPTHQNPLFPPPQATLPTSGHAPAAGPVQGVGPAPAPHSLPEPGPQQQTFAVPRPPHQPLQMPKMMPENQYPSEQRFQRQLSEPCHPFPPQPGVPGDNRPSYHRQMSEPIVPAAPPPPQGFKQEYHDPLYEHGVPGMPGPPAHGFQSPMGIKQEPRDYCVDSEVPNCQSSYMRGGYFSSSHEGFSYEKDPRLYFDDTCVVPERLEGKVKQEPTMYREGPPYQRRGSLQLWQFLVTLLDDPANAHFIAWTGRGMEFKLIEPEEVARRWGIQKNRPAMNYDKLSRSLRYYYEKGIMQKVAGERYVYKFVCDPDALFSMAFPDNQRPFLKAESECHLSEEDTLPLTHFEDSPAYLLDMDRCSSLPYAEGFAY
Method in brief: as §1

HSF1 = HSF1 (Homo sapiens, UniProt Q00613 1-529); settings: protein: recombinant; tags: N-terminal GST; chain copies: 3; dsDNA, one strand shown
Sequence of HSF1 (Q00613 whole entry): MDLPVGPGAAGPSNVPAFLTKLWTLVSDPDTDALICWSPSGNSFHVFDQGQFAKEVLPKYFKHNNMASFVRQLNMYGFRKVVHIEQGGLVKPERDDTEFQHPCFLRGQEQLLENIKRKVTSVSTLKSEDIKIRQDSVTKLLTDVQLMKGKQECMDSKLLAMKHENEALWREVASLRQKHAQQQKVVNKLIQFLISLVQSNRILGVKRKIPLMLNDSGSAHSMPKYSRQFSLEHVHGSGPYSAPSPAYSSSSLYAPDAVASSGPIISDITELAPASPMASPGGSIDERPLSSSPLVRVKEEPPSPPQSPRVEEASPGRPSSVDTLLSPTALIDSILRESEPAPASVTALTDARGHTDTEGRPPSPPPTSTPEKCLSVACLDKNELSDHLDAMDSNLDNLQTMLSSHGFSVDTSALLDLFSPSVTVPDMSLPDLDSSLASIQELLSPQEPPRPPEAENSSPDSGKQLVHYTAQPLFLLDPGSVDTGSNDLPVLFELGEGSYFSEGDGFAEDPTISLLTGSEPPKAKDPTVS
Method in brief: as §1

SPIC = biological target: T8, SPIC (Homo sapiens, UniProt Q8N5J4 1-248); settings: protein: recombinant; tags: N-terminal GST; dsDNA, one strand shown
T8 sequence: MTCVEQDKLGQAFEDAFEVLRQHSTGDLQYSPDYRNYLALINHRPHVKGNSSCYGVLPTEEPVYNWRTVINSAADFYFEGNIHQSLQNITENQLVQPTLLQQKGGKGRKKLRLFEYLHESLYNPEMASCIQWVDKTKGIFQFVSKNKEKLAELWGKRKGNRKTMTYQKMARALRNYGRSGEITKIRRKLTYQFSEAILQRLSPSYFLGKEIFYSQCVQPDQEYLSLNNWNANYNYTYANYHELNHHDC
Method in brief: as §1

ELF4 = ELF4 (Homo sapiens, UniProt Q99607 1-663); settings: protein: recombinant; tags: N-terminal GST; dsDNA, one strand shown
Sequence of ELF4 (Q99607 whole entry): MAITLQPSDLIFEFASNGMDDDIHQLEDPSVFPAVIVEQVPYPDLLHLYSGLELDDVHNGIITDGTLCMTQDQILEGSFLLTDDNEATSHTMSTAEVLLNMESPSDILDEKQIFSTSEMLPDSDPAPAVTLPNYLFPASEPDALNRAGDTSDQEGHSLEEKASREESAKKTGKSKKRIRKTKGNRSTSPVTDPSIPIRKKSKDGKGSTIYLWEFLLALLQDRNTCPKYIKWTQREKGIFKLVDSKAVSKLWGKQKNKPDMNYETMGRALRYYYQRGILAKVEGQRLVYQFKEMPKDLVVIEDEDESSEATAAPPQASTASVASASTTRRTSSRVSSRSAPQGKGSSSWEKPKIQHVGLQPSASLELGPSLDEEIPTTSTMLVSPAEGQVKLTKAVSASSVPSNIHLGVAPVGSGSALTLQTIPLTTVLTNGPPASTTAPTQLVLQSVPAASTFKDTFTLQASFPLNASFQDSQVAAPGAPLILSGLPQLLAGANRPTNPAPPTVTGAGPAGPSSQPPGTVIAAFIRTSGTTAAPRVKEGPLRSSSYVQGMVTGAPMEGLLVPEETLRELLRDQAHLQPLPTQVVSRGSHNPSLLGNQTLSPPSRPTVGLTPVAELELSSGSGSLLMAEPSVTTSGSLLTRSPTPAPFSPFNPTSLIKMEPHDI
Method in brief: as §1

ELK4 = biological target: T9, ELK4 (Homo sapiens, UniProt P28324-2 1-405); settings: protein: recombinant; tags: N-terminal GST; dsDNA, one strand shown
T9 sequence: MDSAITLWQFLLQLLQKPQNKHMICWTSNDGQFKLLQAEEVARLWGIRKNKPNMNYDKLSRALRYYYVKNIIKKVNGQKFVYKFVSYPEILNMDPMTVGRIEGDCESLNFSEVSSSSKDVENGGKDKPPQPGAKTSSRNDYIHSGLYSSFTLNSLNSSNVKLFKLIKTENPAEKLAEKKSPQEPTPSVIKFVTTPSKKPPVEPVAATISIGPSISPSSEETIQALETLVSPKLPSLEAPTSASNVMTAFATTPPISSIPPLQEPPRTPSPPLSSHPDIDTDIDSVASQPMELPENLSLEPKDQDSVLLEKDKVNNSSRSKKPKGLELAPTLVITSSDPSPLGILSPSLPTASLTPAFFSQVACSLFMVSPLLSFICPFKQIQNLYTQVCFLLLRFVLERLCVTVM
Method in brief: as §1

ETV2 = biological target: T10, ETV2 (Homo sapiens, UniProt O00321 1-342); settings: protein: recombinant; tags: N-terminal GST; dsDNA, one strand shown
T10 sequence: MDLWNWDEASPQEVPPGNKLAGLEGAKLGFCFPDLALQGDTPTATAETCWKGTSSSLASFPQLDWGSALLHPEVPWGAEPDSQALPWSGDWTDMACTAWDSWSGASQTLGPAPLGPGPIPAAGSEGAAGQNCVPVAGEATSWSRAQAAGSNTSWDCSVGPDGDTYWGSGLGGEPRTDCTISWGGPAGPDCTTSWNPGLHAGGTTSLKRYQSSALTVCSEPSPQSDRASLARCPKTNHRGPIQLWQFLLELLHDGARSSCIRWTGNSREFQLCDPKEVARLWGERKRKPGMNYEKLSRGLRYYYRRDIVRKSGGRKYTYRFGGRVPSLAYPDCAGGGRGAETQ
Method in brief: as §1

ELF3 = biological target: T11, ELF3 (Homo sapiens, UniProt P78545 1-371); settings: protein: recombinant; tags: N-terminal GST; dsDNA, one strand shown
T11 sequence: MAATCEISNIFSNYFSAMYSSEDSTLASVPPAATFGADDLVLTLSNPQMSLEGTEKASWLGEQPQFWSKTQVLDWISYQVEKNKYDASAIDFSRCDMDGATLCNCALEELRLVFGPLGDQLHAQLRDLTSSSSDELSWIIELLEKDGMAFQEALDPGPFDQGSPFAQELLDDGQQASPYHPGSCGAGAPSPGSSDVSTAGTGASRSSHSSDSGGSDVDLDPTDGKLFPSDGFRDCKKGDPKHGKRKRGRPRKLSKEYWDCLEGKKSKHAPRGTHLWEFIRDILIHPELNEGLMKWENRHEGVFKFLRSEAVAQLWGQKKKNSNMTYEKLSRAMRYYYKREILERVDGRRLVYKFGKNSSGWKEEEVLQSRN
Method in brief: as §1

CRX = CRX (Homo sapiens, UniProt O43186 1-299); settings: protein: recombinant; tags: N-terminal GST; dsDNA, one strand shown
Sequence of CRX (O43186 whole entry): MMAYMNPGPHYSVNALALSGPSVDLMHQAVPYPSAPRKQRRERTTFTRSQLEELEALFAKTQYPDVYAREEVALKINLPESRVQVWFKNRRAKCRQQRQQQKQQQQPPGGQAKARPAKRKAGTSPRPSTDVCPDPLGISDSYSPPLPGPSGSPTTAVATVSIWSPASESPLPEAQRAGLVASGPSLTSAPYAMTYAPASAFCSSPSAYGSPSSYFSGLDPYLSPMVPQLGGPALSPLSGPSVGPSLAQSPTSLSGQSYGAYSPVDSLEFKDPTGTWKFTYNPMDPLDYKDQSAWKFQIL
Method in brief: as §1

ETV1 = ETV1 (Homo sapiens, UniProt P50549 1-477); settings: protein: recombinant; tags: N-terminal GST; dsDNA, one strand shown
Sequence of ETV1 (P50549 whole entry): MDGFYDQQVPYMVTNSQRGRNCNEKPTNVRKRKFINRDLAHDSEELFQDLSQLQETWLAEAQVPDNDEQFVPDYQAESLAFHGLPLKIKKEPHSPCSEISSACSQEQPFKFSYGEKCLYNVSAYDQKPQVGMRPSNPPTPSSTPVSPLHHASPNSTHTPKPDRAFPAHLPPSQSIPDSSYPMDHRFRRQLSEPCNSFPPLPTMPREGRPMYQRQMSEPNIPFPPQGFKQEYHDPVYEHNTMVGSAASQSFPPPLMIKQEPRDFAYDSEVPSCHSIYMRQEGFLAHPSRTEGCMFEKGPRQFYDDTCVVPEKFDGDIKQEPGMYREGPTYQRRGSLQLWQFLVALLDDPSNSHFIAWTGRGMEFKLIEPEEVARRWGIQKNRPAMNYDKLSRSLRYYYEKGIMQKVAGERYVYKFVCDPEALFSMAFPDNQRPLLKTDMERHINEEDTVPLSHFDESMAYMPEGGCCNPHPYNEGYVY
Method in brief: as §1

## TTTTAC
FLI1
  binding signal: 1.45 fold enrichment (6-mer frequency, TF over GST control)
ELK1
  binding signal: 1.27 fold enrichment (6-mer frequency, TF over GST control)
GABPA
  binding signal: 1.33 fold enrichment (6-mer frequency, TF over GST control)
ERG
  binding signal: 1.3 fold enrichment (6-mer frequency, TF over GST control)
ELF1
  binding signal: 1.39 fold enrichment (6-mer frequency, TF over GST control)
EHF
  binding signal: 1.45 fold enrichment (6-mer frequency, TF over GST control)
SPI1
  binding signal: 1.37 fold enrichment (6-mer frequency, TF over GST control)
SPIB
  binding signal: 1.4 fold enrichment (6-mer frequency, TF over GST control)
ELK3
  binding signal: 1.39 fold enrichment (6-mer frequency, TF over GST control)
FEV
  binding signal: 1.37 fold enrichment (6-mer frequency, TF over GST control)
ETV5
  binding signal: 1.36 fold enrichment (6-mer frequency, TF over GST control)
HSF1
  binding signal: 1.37 fold enrichment (6-mer frequency, TF over GST control)
SPIC
  binding signal: 1.4 fold enrichment (6-mer frequency, TF over GST control)
ELF4
  binding signal: 1.37 fold enrichment (6-mer frequency, TF over GST control)
ELK4
  binding signal: 1.41 fold enrichment (6-mer frequency, TF over GST control)
ETV2
  binding signal: 1.37 fold enrichment (6-mer frequency, TF over GST control)
ELF3
  binding signal: 1.4 fold enrichment (6-mer frequency, TF over GST control)
CRX
  binding signal: 1.51 fold enrichment (6-mer frequency, TF over GST control)
ETV1
  binding signal: 1.46 fold enrichment (6-mer frequency, TF over GST control)
